A selection: hits, their analogues and other compounds. The true share with any hit is near 4.8%.
hcDAF12 agonist = H. contortus DAF-12 activation, primary screen; activation, % at 6.8 µM; 1.4% of 370,000 active; HEK293 hcDAF-12 lit1-tk-luc reporter, luminescence; 0% DMSO, 100% Δ7-dafachronic acid;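 active = activation above the mean of all tested compounds plus 3 SD, cut at about 5.5% in these data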;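 also: 100% = response to 3 µM Δ7-dafachronic acid high control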
ssDAF-12 act = S. stercoralis DAF-12 activation, primary screen; activation, % at 6.8 µM; 1% of 370,000 active; HEK293 ssDAF-12/GRIP1 lit1-tk-luc reporter, luminescence; % of 3 µM dafachronic acid response; AID 652126;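 active = activation above the mean over all tested compounds plus 3 SD, cut at about 0.9% in these data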;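 also: 0% = DMSO-only wells and 100% = 3 µM delta7-dafachronic acid wells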
DAX1 inh-1 = inhibitors of DAX1 repression of SF-1 activated StAR promoter | HEK293T StAR-luciferase reporter, SF-1/DAX-1 repression relief | inhibition, % at 6.8 µM | 1.1% of 370,000 active;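 active = inhibition above the mean over all tested compounds plus 3 SD, cut at about 3.6% in these data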;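 also: 0% = DAX-1 cells with DMSO and 100% = cells lacking DAX-1 with DMSO; higher inhibition means more luminescence from relief of DAX-1 repression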
DAX1 inh-2 = inhibitors of human orphan nuclear receptor DAX1 (NR0B1); P51843; HEK293 Gal4-DAX1 luciferase reporter, luminescence; inhibition, % at 6.75 µM; 0.99% of 340,000 active; AID 504766;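 active = inhibition above the mean over all tested compounds plus 3 SD, cut at about 4.2% in these data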;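 also: 0% = DAX1-transfected cells with DMSO and 100% = empty-vector control cells with DMSO; inhibition shows as a rise in luminescence from relieved DAX1 repression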
Target sequence (P51843 207-470 limits assumed): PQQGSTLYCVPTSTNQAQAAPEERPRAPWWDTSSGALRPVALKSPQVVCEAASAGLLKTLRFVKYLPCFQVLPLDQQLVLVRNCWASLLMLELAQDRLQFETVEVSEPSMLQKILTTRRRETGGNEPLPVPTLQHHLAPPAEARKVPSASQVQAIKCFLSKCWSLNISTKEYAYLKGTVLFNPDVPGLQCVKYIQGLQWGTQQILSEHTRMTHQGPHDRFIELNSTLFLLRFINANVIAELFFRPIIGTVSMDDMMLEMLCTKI
SMARCA2 activ = activators of SMARCA2 function; MG213 cells, MMTV-luciferase reporter, dexamethasone, overnight; AID 652017; 1% of 370,000 active; activation, % at 9.1 µM; in the data active = activation above about 7.8%;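 also: 0% = vehicle wells and 100% = reference activator wells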
hgDAF-12 ag = agonists of H. glycines DAF-12 nuclear receptor | HEK293 GAL4-hgDAF12 UAS-luciferase reporter, agonist luminescence; normalized to butyrate control | activation, % at 6.8 µM | 1.8% of 370,000 active;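 active = activation above a cutoff set at the mean of all screened compounds plus 3 SD, cut at about 10% in these data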;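 also: 0% = DMSO wells and 100% = sodium butyrate wells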
DAX1 inh confirm = NR0B1 (human) inhibition, confirmation. shares compounds with DAX1 inh-1. inhibition, % at 6.8 µM. HEK293T StAR-promoter luciferase reporter, SF-1/DAX-1 repression. 87% of 2,400 active;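 active = inhibition above the average of every tested compound plus 3 SD, cut at about 3.8% in these data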;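 also: 0% = DAX-1 cells with DMSO and 100% = no DAX-1 control cells with DMSO; active compounds raise luminescence by relieving repression of the StAR reporter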
SF1 AF2mut Luc = counter-screen for DAX1 inhibitors: nonselective inhibitors with SF-1 AF2 mutant | shares compounds with DAX1 inh-1 | 78% of 2,400 active | HEK293 StAR-luciferase, luminescence | inhibition, % at 6.8 µM;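 active = inhibition above the mean of all tested compounds plus 3 SD, cut at about 3% in these data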;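 also: 0% = DAX-1 transfected cells with DMSO and 100% = cells without DAX-1 with DMSO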
SMARCA2 act conf = confirmation of SMARCA2 (BRM) function activators | shares compounds with SMARCA2 activ | MG213 cells, MMTV-luciferase with dexamethasone, luminescence, overnight; MG213 cells expressing E1A, Rb sequestered; DMSO wells 0%, reference activator 100% | activation, % at 9.1 µM | 30% of 3,500 active | AID 652260;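 active = activation above its plate's cutoff, the mean activation of tested wells plus 3 SD, cut at about 7.9% in these data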
GAL4-VP16 Luc = activates GAL4-VP16 luciferase, flagging SMARCA2 activator hits | shares compounds with SMARCA2 activ | HEK293 GAL4-VP16 pG5luc reporter, luciferase luminescence; scaled: DMSO wells 0%, SAHA wells 100% | activation, % at 9.1 µM | 41% of 3,500 active | AID 686939;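 active = activation above the solvent-only control well mean plus 3 SD, averaged across control plates, cut at about 5.2% in these data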
LXRb hcDAF ctr = LXR-beta agonism as hcDAF-12 counter-screen. shares compounds with hcDAF12 agonist. activation, % at 6.8 µM. AID 743027. 3,400 tested, under 10 active. HEK293 Gal4-LXR tk-luc reporter, luminescence, 24 h; normalized: DMSO 0%, positive control 100%;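 active = mean percent activation of the reporter above a cutoff set as the average over tested compounds plus their standard deviation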
Target sequence (P55055 whole entry, looked up, the tested form may be a part): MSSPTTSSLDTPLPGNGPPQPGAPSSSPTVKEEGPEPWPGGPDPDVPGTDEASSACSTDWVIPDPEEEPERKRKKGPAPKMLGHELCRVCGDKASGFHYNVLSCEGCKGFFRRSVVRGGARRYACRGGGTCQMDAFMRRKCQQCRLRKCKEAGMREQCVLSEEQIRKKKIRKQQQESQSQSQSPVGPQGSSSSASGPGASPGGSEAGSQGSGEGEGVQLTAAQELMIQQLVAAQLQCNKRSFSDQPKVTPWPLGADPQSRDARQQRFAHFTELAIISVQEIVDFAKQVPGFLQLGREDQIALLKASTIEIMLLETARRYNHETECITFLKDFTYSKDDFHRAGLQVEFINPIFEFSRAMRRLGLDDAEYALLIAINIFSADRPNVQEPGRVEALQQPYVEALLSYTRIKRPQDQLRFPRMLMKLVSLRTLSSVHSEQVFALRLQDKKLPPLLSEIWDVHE
hcDAF12 conf = confirmation of H. contortus DAF-12 agonists | activation, % at 6.8 µM | 61% of 3,400 active | shares compounds with hcDAF12 agonist | HEK293 hcDAF-12 lit1-tk-luc reporter, luminescence; % of Δ7-dafachronic acid response;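 active = mean activation across triplicate tests above the threshold derived from the earlier primary screen, cut at about 5.5% in these data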;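 also: 0% = DMSO only wells and 100% = 3 µM Δ7-dafachronic acid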
hgDAF12 ag = confirmation of H. glycines DAF-12 agonists. activation, % at 6.8 µM. 80% of 3,300 active. HEK293 GAL4-hgDAF12 luciferase reporter, agonist mode; percent of butyrate response. shares compounds with hgDAF-12 ag;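 active = mean activation over triplicate wells above the hit cutoff derived from the earlier primary screen, cut at about 11% in these data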;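 also: 0% = DMSO low control and 100% = 2 mM sodium butyrate high control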
LXR ag 2 = LXR-beta agonism as DAF-12 counter-screen. AID 743051. shares compounds with hgDAF-12 ag. activation, % at 6.8 µM. 3,300 tested, under 10 active. HEK293 Gal4-LXR luciferase reporter, 24 h;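 active = mean activation of the triplicate above a set limit carried over from the primary screen, none filed active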
Active calls of the source: *; . = no result shown.

SMILES	hcDAF12 agonist	ssDAF-12 act	DAX1 inh-1	DAX1 inh-2	SMARCA2 activ	hgDAF-12 ag	DAX1 inh confirm	SF1 AF2mut Luc	LXRb hcDAF ctr	hcDAF12 conf	hgDAF12 ag	LXR ag 2	others
CN(C)C(=O)c1ccc(NC(=O)COC(=O)CCN=C2NS(=O)(=O)c3ccccc32)cc1	-1	-1	-1	0	0	2	.	.	.	.	.	.
Cc1ccc(/C=C(\C#N)C(=O)Nc2ccccn2)o1	3	1	11*	3	7	18*	10*	7.6*	.	.	13*	1
CC(C)(C)NC(=O)Cn1nnc(-c2ccc(OCc3c(F)cccc3Cl)cc2)n1	0	-1	0	-1	-2	1	.	.	.	.	.	.
C(=C\c1nc(-c2ccccc2)no1)/c1ccccc1	5.8*	0	5.9*	3	8.9*	17*	17*	6.7*	.	.	23*	1	SMARCA2 act conf=9.3*;GAL4-VP16 Luc=9.1*
O=C1C(C=Nc2ccc(F)cc2)=C(O)c2ccccc21	8.9*	1	5.3*	0	4	22*	19*	8.7*	2	9.5*	20*	1
COc1ccc(-c2cc3ccccc3oc2=O)cc1NC(=O)c1ccc(Br)o1	3	0	0	3	5	6	.	.	.	.	.	.
CCOc1cc(Cl)c(S(=O)(=O)NCCCN2CCOCC2)cc1Cl	-1	-1	0	0	0	-1	.	.	.	.	.	.
O=C(Nc1ccc2c(c1)CCC2)Nc1ccccc1F	8.6*	1	16*	0	4	16*	13*	8.5*	2	8.6*	22*	1
CC(=O)N1CCCN(C(=O)CCn2nnc3ccccc32)CC1	-1	-1	0	.	-2	0	.	.	.	.	.	.
Cc1ccc(NC(=O)c2ccccc2)s1	6.9*	0	4.5*	0	0	20*	15*	11*	1	8.3*	15*	1
C=CCN(C(=O)c1csnn1)C(C(=O)NCc1ccc(F)cc1)c1ccc(F)cc1 (centres undefined)	-2	-1	0	1	0	-1	.	.	.	.	.	.
CC(C)Nc1ncnc2c1cnn2-c1ccccc1	4	0	5.4*	0	0	17*	7.2*	4.2*	.	.	12*	1
O=C(Nc1ccc2c(c1)Cc1ccccc1-2)c1ccco1	6.3*	0	5.6*	3	3	17*	17*	10*	.	.	21*	1
Cn1c(C(=O)Nc2ccc3c(c2)OCCO3)cc2sccc21	9.7*	1.2*	6.9*	2	2	15*	8.8*	6.8*	1	5	18*	1
COC(=O)c1cnc(N2CCOCC2)nc1C(F)(F)F	-1	0	1	3	-4	1	.	.	.	.	.	.
CCCCSc1cnn(-c2ccccc2)c(=O)c1SCCCC	0	-2	-1	0	-6	-1	.	.	.	.	.	.
COc1ccc(-c2cn3cc(C)ccc3n2)cc1Br	14*	1.2*	6.9*	-2	5	20*	19*	8.2*	1	6.5*	20*	1
COc1ccccc1C(=O)NNC(=O)CCCN1C(=O)/C(=C/c2cccs2)SC1=S	-1	-2	0	0	-3	3	.	.	.	.	.	.
CNC(=S)Nc1ccc(-c2nc3ccc(C)cc3s2)cc1	7.3*	1.8*	5.9*	1	5	18*	12*	6.2*	2	8.9*	24*	1
O=C(NC1CCCC1)C1c2ccccc2OCC(=O)N1Cc1cccnc1 (centres undefined)	-2	-1	-1	.	-8	0	.	.	.	.	.	.
CC1Cc2ccccc2N1C(=O)/C=C/c1cccc(F)c1 (centres undefined)	5	1	6.1*	3	8.2*	16*	7.6*	6.9*	.	.	16*	1	SMARCA2 act conf=5;GAL4-VP16 Luc=9.9*
Cn1cccc1C(=O)OCC(=O)c1c[nH]c2ccccc12	11*	0	4.7*	4	6	14*	16*	8.1*	1	6.3*	14*	1
COC(=O)c1c(C)oc(C)c1S(=O)(=O)N(Cc1ccccc1)C(C)C	-3	-2	-1	.	-1	-1	.	.	.	.	.	.
Cc1cccnc1NC(=O)c1ccc(S(=O)(=O)N2CCCCCC2)cc1	0	-1	0	1	-1	1	.	.	.	.	.	.
CSCc1ccc(C(=O)Nc2ccc(C(N)=O)cc2)cc1	4	0	5.3*	3	5	13*	9.6*	5.0*	.	.	13*	1
O=C(COc1ccccc1[N+](=O)[O-])Nc1cccc(S(=O)(=O)N2CCCC2)c1	-3	-2	-2	-2	-2	-2	.	.	.	.	.	.
Cc1cc2nn(-c3ccccc3)nc2cc1NC(=O)c1cccs1	1	-1	0	1	1	4	.	.	.	.	.	.
Cc1ccc2oc(-c3cccc(N)c3)nc2c1	14*	2.5*	6.4*	0	4	23*	16*	8.2*	1	10*	23*	1
CCN(CC)c1ccc(/C=N/NC(=O)c2ccc3c(c2)OCCO3)cc1	0	-1	0	0	3	3	.	.	.	.	.	.
